# Screening data (PubChem)
# A selection: hits, their analogues and other compounds. The true share with any hit is near 0.44%.
# ERG Ets-DNA blk – ERG Ets/DNA interaction inhibition; P11308; fluorescence polarization, His-ERG Ets domain / labelled DNA; Potency, µM (titrated, usually from 76.9 µM), for inactives: at the top dose FP activity, negative = inhibition, actives largely listed as inhibitors; 370,000 tested, 0.028% active; active means well fitted inhibition curve with a large enough effect in the polarisation, with a control signal flat; inconclusive means small, poorly fitted or top-dose-only effect, or effect the other way, or a change in a side signal; inactive means no such curve, though single readings can be large or run the other way; the % refers to the polarisation;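 further: polarization taken with two DNA probes labelled with fluorescein and Texas red; % of control where 0% means no effect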
#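 His-tagged ERG Ets domain (1 uM in the protein solution; 300mM KCl, 50mM Tris-HCl, 1mM EDTA, 1mM DTT, pH 7.5) received compound, then a probe mix of 5 nM fluorescein-DNA and 100nM Texas-615-DNA. Fluorescence polarization was read for both dyes.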
# RGS12 GoLoco inh – blocks human Gai1 binding to RGS12 GoLoco peptide, red readout | P63096 | Gai1:RGS12 GoLoco peptide FP, rhodamine, 10 min | Potency, µM (top dose mostly 61.6 µM), for inactives: top-dose activity, negative = inhibition, most hits filed as inhibitors | 230,000 tested, 0.44% active | AID 880; active means well fitted inhibition curve with a large enough effect, not every such curve was filed as active; inactive means no such curve, though single readings can be large or run the other way; further: on the % scale 0 is the no-effect control and ±100 the full control effect; nearly all actives have a fitted effect of over 30% in size
# Apoferritin bind – candidate novel general anesthetic via apoferritin binding; apoferritin/1-aminoanthracene competitive binding, fluorescence; Potency, µM (highest dose often 77.5 µM), inactives show top-dose activity change, negative = displacement, actives largely listed as inhibitors; 350,000 tested, 0.074% active; further: on the % scale 0 is the no-effect control and ±100 the full control effect; nearly all actives have a fitted effect of over 20% in size
# Target sequence (P02791 2-175 limits assumed): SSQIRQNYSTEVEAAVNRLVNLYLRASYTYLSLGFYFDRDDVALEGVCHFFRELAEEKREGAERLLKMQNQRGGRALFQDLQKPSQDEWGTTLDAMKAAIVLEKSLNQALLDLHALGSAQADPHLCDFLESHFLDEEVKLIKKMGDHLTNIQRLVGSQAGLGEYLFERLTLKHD
#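 Steps: apoferritin (10 uM) was premixed with half-saturated 1-AMA in PBS, compounds were pin-transferred, plates stood 10 min at room temperature, fluorescence was read at 380/535 nm, and curves were fitted with a Hill equation.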
# TR SRC2 fluor cs – alters Texas Red total fluorescence, flagging assay interference. AID 1479. Potency, µM (highest dose often 106 µM), without a hit: at the top dose fluorescence change, negative = quenching. 280,000 tested, 0.29% active. TRb/SRC2 Texas Red total fluorescence interference; active means well fitted curve in either direction with a large enough effect; inconclusive means small, poorly fitted or top-dose-only effect; further: on the % scale 0 is the no-effect control and ±100 the full control effect
#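 Human TRβ ligand-binding domain (0.6 uM) and Texas Red SRC2 peptide (20 nM) in Tris buffer with 1 uM T3 and 5% DMSO were incubated with pinned compound for 5 hr at ambient temperature. Total fluorescence was computed as S + 2P (555/632 nm).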
# TRb-SRC2 inh – TRbeta-SRC2 interaction inhibition. P10828. TRbeta-SRC2 peptide binding, fluorescence polarization; receptor liganded with 1 µM T3. Potency, µM (titrated, usually from 106 µM), for inactives: at the top dose activity change, negative = inhibition, most hits filed as inhibitors. 280,000 tested, 0.065% active. AID 1469;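 further: plate controls were bound peptide for no effect and peptide without receptor for full effect; nearly all actives have a fitted effect of over 50% in size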
# Target sequence (P10828 whole entry, looked up): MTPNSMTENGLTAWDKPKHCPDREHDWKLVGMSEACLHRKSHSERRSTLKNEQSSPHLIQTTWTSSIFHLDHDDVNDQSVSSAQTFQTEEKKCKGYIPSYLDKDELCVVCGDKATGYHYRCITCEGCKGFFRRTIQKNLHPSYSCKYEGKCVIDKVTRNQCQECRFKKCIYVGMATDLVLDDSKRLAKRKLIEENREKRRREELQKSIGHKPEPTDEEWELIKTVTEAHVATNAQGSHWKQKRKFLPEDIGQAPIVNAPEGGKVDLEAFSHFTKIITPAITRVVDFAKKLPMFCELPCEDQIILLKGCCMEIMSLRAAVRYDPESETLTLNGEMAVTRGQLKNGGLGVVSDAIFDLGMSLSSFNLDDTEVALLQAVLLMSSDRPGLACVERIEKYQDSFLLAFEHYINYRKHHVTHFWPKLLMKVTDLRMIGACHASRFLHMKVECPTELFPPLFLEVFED
#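 TRb LBD 0.6 uM + Texas Red SRC2 peptide 20 nM, 1 uM T3, Tris buffer w/ 5% DMSO; compound pinned, 5 h RT; FP read ex 555/em 632; normalized to unbound and bound controls.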
# * marks the source's active call; other numbers are inactive results; ? = inconclusive; / = no result given; ! = not confirmed by another sample; [ ] = another dose, or the depositor's remark. Unless noted, the call rests on the fitted dose curve; in most records, active means well fitted curve in the direction sought with a large enough effect; inconclusive means small, poorly fitted or top-dose-only effect, or another doubt; inactive means no such curve, though single readings can be large; an effect the other way counts as inactive or inconclusive. Potency means the concentration at half of the fitted maximal effect.
SMILES,ERG Ets-DNA blk,RGS12 GoLoco inh,Apoferritin bind,TR SRC2 fluor cs,TRb-SRC2 inh
O=C1NC(=O)N(c2cccc(Cl)c2)C(=O)/C1=C\c1ccc(Sc2nc3ccccc3[nH]2)o1,106%,-43%,-4%,22µM*[fluorescent],?
CC1(C)C(C(=O)OC(C#N)c2cccc(Oc3ccccc3)c2)C1(C)C (stereo unspecified),/,/,/,-1%[201 µM],0%[201 µM]
CNc1ccccc1C(=O)O,/,5%,-8%,-3%,-8%
CC1CCCCC1NC(=O)Nc1ccccc1 (stereo unspecified),/,/,/,3%[201 µM],1%[201 µM]
COc1ccc(N=C2SCCCN2C)cc1,-7%,7.9µM*,-9%,1%,-8%
CNC(=O)OCCc1n(C)cc[n+]1C,-9%,1.6µM*,-1%,-1%,-8%
O=C1NC(=O)N(c2ccccc2F)C(=O)/C1=C/c1ccc(Sc2nc3ccccc3[nH]2)o1,154%,-180%,?,45µM*[fluorescent],?
C[N+]1(C)[C@@H]2CC[C@H]1CC(OC(=O)C(c1ccccc1)c1ccccc1)C2 (stereo partly specified),3%,/,-12%,/,/
N#CCNC(=O)c1cnccc1C(F)(F)F,/,/,/,-2%[201 µM],-3%[201 µM]
CN(C)C1C(=O)C(C(N)=O)=C(O)[C@@]2(O)C(=O)C3=C(O)c4c(O)cccc4[C@](C)(O)C3C(O)C12 (stereo partly specified),/,-4%,-14%,-17%,4%
O=C(OC1CCN(CCCl)CC1)C(c1ccccc1)c1ccccc1,3%,9%,/,0%,35µM*
CC(=O)[O][Hg][c]1ccccc1,/,1.6µM*!,-10%,3%[201 µM],-8%[201 µM]
O=C(O)CCn1cc(C=C2C(=O)NC(=S)NC2=O)c(-c2ccccc2)n1,5%,28µM*,-11%,-1%,7%
C[C@H]1OC[C@@H](C[N+](C)(C)C)O1,6%,4µM*,-8%,0%,7%
CCSCCSP(=O)(OC)OC,/,/,/,-1%[201 µM],0%[201 µM]
O=C(O)c1cccc(Cl)c1,/,-4%,/,0%,1%
CN1C[C@@H](CO)C=C2c3cccc4[nH]cc(c34)CC21 (stereo partly specified),/,-12%,0%,-1%,-8%
COc1c(O)c2c(=O)cc(OC)c3c4c(OC)cc(=O)c5c(O)c(OC)c(C[C@@H](C)OC(=O)c6ccccc6)c(c(c1C[C@@H](C)OC(=O)Oc1ccc(O)cc1)c23)c54,/,16µM*,-17%,?,-28%
C=CCN1C(=O)NC(=O)/C(=C\c2ccc(-c3ccccc3[N+](=O)[O-])o2)C1=O,0%,19%,40µM*,-2%,-5%
CN(C)C(=O)OCc1n(C)cc[n+]1C,/,5%,1%,4%,0%
CSC(=O)c1c(C(F)F)nc(C(F)(F)F)c(C(=O)SC)c1CC(C)C,/,/,/,1%[201 µM],1%[201 µM]
CC(C)[C@H]1C(=O)N2CCC[C@H]2[C@]2(O)O[C@](NC(=O)[C@@H]3C=C4c5cccc6[nH]cc(c56)C[C@H]4N(C)C3)(C(C)C)C(=O)N12,0%,11µM*,25%,-3%,-4%
O=C(O)CN1CCN(CC(=O)O)CC(=O)[O][Hg][O]C(=O)C1,/,0.45µM*,/,/,/
CC(C)[C@H](C(=O)O[C@H](C#N)c1cccc(Oc2ccccc2)c1)c1ccc(Cl)cc1,/,/,/,1%[201 µM],1%[201 µM]
Brc1c(Br)c(Br)c(Br)c(Br)c1Br,/,/,/,-3%[201 µM],-4%[201 µM]
SMILES,ERG Ets-DNA blk,RGS12 GoLoco inh,Apoferritin bind,TR SRC2 fluor cs,TRb-SRC2 inh
CCOC(=O)C1CCCN(c2ccc([N+](=O)[O-])c3nonc23)C1 (stereo unspecified),3.2µM*,16µM*,4%,50µM*[fluorescent],?
CC1OC(C[N+](C)(C)C)CC1O (stereo unspecified),-2%,/,/,/,/
C[CH2][Hg][S]c1ccccc1C(=O)O,-11%,28µM*,6%,-4%[201 µM],-10%[201 µM]
CN/C(=N\[N+](=O)[O-])NCc1cnc(Cl)s1,/,/,/,1%[201 µM],4%[201 µM]
NCCc1cc(O)c(O)cc1O,?,25µM*,-1%,4%,40µM*!
c1cc(CCN2CCCC2)ccn1,-6%,7.1µM*,3%,-5%,-9%
CN(C)C1C(=O)C(C(N)=O)C(=O)C2(O)C(=O)C3C(=O)c4c(O)cccc4C(C)(O)C3C(O)C12 (stereo unspecified),/,-24%,-2%,28µM*[quencher],18%
O=[N+]([O-])c1ccc(Oc2ccc(C(F)(F)F)cc2[N+](=O)[O-])cc1,/,/,/,0%[201 µM],-1%[201 µM]
O=C(O)CCn1cc(C=C2C(=O)NC(=S)NC2=O)c(-c2cc3ccccc3oc2=O)n1,58%,140%,?,-1%,8%
O=C1C=CC(=O)c2c(O)cccc21,/,-6%,-17%,8.9µM*[quencher],?
O=C1NC(=O)N(c2ccccc2)C(=O)/C1=C/c1ccc(Sc2ccccc2)o1,?,46%,?,22%,?
C[Si](Cn1cncn1)(c1ccc(F)cc1)c1ccc(F)cc1,/,/,/,-1%[201 µM],-1%[201 µM]
O=C(O)c1ccccc1-c1c2cc(Br)c(=O)cc-2oc2[c]([Hg])c(O)c(Br)cc12,/,1.1µM*,322%,45µM*[fluorescent],20µM*!
CCC(=O)OC1CCC2C3CCC4=CC(=O)CC[C@@]4(C)C3CC[C@]12C (stereo partly specified),/,14µM*,?,0%,5%
CCC(C)(NC(=O)c1cc(Cl)c(C)c(Cl)c1)C(=O)CCl (stereo unspecified),/,/,/,-3%[201 µM],2%[201 µM]
CCN1C(=O)C(=C/C=C/c2ccco2)C(=O)N(CC)C1=S,153%,-55%,-13%,28µM*[fluorescent],?
CCOc1nc(C(Cl)(Cl)Cl)ns1,/,/,/,-4%[201 µM],-10%[201 µM]
CN(C)[C@@H]1C(=O)C(C(N)=O)=C(O)[C@@]2(O)C(=O)C3=C(O)c4c(O)cccc4[C@@](C)(O)[C@H]3[C@H](O)[C@@H]12,?,-33%,-11%,16µM*![quencher],?
COc1cc(OC)nc(Sc2cccc(Cl)c2C(=O)O)n1,/,/,/,-1%[201 µM],5%[201 µM]
CCOP(=O)(OCC)SCSC(C)(C)C,/,/,/,-2%[201 µM],6%[201 µM]
COc1cc2c(cc1OC)-c1c(O)c(OC)cc3c1[C@H](C2)N(C)CC3,/,11µM*,/,?,40µM*
O=C(O)c1cc[c]([Hg][Cl])cc1,6%,1.3µM*,/,-5%,2%
CC1CCCN(c2ccc(C(=O)N3CCC4(CC3)OCCO4)cc2[N+](=O)[O-])C1 (stereo unspecified),26%,-4%,-23%,-1%,2%
CC(=O)NNc1ccccc1,/,-33%,/,1%,-6%
CCOP(=O)(OCC)Oc1ccc2c(C)c(Cl)c(=O)oc2c1,/,/,/,-4%[201 µM],-3%[201 µM]
Clc1cccc(N2CCNCC2)c1,-2%,-13%,/,28µM*![fluorescent],8.9µM*!
CC(C)C(C(=O)OC(C#N)c1cccc(Oc2ccccc2)c1)c1ccc(Cl)cc1 (stereo unspecified),/,/,/,0%[201 µM],9%[201 µM]
